The whole screen tested about 360,000 compounds, of which about 7,500 (2.1%) were called active. Another 20% or so got no clear call; they are omitted. The entries come from a sample that favours actives as a whole. Unmarked numbers belong to inactive results. Calls come from the whole dose curve; as a rule, active = well fitted inhibition curve with a large enough effect; inconclusive = small, poorly fitted or top-dose-only effect, or effect the other way; inactive = flat fitted curve, though single readings scatter.
% is set by controls: 0 for no effect and ±100 for the full control effect; potency is the fitted concentration of half-maximal effect.

A short description of the assay: Nrf2 qHTS screen for inhibitors. Note: nearly all actives have a fitted effect of over 60% in size. To be noted: A549 ARE-Fluc reporter, luciferase luminescence, 18-24 h; series mostly up to 46 µM; activity change, negative = inhibition: at the top concentration. The text has this:
NIH Molecular Libraries Probe Production Network [MLPCN]
NIH Chemical Genomics Center [NCGC]
Assay Provider: Shyam Biswal, Johns Hopkins University
Nrf2 is a transcription factor that maintains cellular redox homoestasis and protects cells from xenobiotics. Nrf2 binds to the antioxidant response element (ARE) to induce gene expression of a broad spectrum of genes that encode for antioxidants. […] Finding a small molecule that act as an inhibitor of Nrf2 function would represent a novel therapeutic target that could lead to improvement in survival of patients undergoing chemo- and/or radio- therapy.
This is the Nrf2 activity measured in the luminescent read.
1. Shibata, T., et al., Genetic Alteration of Keap1 Confers Constitutive Nrf2 Activation and Resistance to Chemotherapy in Gallbladder Cancer. Gastroenterology, 2008.
2. Sjoblom, T., et al., The consensus coding sequences of human breast and colorectal cancers. Science, 2006. 314(5797): p. 268-74.
NCGC Assay Protocol Summary:
A concentration-response assay was performed with A549 ARE_Fluc cells which are suspended in 5% FBS OPTI-MEM. Five uL were dispensed into 1536-well white TC-treated plate using the Kalypsys dispenser to achieve a density of 5000 cells/well in all columns except column 1. The plate is incubated at 37deg C at 5% CO2 for 2 hours before 23 nL of compounds are added with the Kalypsys pin tool equipped with a 1,536-pin array containing 10-nL slotted pins (FP1S10, 0.457-mm diameter, 50.8 mm long; V&P Scientific). The control compounds Budesonide and Staurosporine are both added at a concentration of 2mM and Budesonide is also added as a 1:10 titration, starting at 200uM, to achieve dose-response. After an 18-24 hour incubation at 37deg C at 5% CO2, 5ul of medium is added to column 1. Afterwards 1ul of 5x of CellTiter-Fluor (Promega) is added to every well. The plate is then incubated at 37deg C at 5% CO2 for 30 minutes before they are read on the ViewLux (Perkin Elmer) for a fluorescent read Ex=405(10)/Em=525(10) for a 3 second exposure, 2x binning, and high gain. Then 3 uL of 3x BugLite is dispensed into all wells and the plate is incubated at ambient room temperature for 15 minutes. Afterwards another ViewLux read is performed using the clear filter to get a luminescent read with the settings of 40 second exposure, 2x binning, and high gain. Cytotoxicity is assessed through the first fluorescent read and then biochemical activity against Nrf2 is measured in the luminescent read.
(In general: Quantitative high-throughput screening tests each substance at several concentrations.)
For the compound `O=C(c1ccc(C(F)(F)F)cc1)N1CCC(c2nc(-c3ccc(S(=O)(=O)N4CCCC4)cc3)no2)CC1`, the Potency is 7.31 µM (active). As for `CN(Cc1ccccc1)C(=O)c1ccc(COc2ccccc2)cc1`, the “activity change, negative = inhibition” value is 1.07%. In the case of `CCOc1cc(C2C(C(=O)OC)=C(C)NC3=C2C(=O)c2ccccc23)ccc1O` (centres undefined), the “activity change, negative = inhibition” value is 8.61%. On to `Cc1ccc(S(=O)(=O)NC(N)=NCCC[C@@H](NC(=O)CNC(=O)c2ccccc2)C(=O)Nc2cc(C(F)(F)F)ccc2Cl)cc1`, for which the “activity change, negative = inhibition” value is 4.08%. For `CC(=O)c1cccc(OCc2cc(C(=O)NC(C)Cc3cccnc3)no2)c1` (centres undefined), the “activity change, negative = inhibition” value was 7.73%. Regarding `CCCN(c1ccc(C(C)C)cc1)S(=O)(=O)c1c(C)[nH]c(=O)[nH]c1=O`, the Potency is 5.8 µM (active).

Consider `CCCN1CN=C(NS(=O)(=O)c2ccc(NC(C)=O)cc2)NC1`, for which the “activity change, negative = inhibition” value was 0.228%.

As to `CCOc1ccc(S(=O)(=O)c2cn(Cc3ccccc3)c3ccc(OCC)cc3c2=O)cc1`, the “activity change, negative = inhibition” value was 2.51%. On to `CSc1ncc(Cl)c(C(=O)Nc2ccc(S(=O)(=O)N3CCCC(C)C3)cc2)n1` (centres undefined), for which the “activity change, negative = inhibition” value is -10.8%.

Turning to `COc1ccc(C(=O)NCc2ccc(Cl)cc2)cc1S(=O)(=O)N1CCCC1`, the “activity change, negative = inhibition” value is -19.1%.

As to `CN1C(c2ccc(F)cc2)=CS/C1=C(/C#N)c1nnc2n1-c1ccccc1SC2`, the “activity change, negative = inhibition” value was -26.9%. In the case of `COc1ccccc1N1CC(C(=O)Nc2ccc(S(=O)(=O)N3CCOCC3)cc2)CC1=O` (centres undefined), the “activity change, negative = inhibition” value was 2.1%. On the same count and under the same terms, the value for `O=C(N[C@@H]1C/C=C\C[C@@H](CC(=O)N(CCO)Cc2ccccc2)C(=O)N[C@H](Cc2ccccc2)COC1=O)OCC1c2ccccc2-c2ccccc21` was -2.23%; that for `Cc1c(C(=O)Nc2cccc(S(=O)(=O)N3CCOCC3)c2)oc2ccccc12` was 1.34%; that for `CCCSc1ccc([C@H]2N[C@@](Cc3ccccc3)(C(=O)OC)[C@H]3C(=O)N(C)C(=O)[C@@H]23)cc1` was -4.83%. For `O=C(NCc1ccc2c(c1)OCO2)c1cc([N+](=O)[O-])ccc1N1CCOCC1`, the Potency entry is “inactive”.

For `CCOC(=O)C1CCCN(C(=O)c2sc3nc(C)nc(N4CCOCC4)c3c2C)C1` (centres undefined), the “activity change, negative = inhibition” value was -3.67%. As for `CC(C)(C)Nc1nc(-c2ccccn2)nc2ccccc12`, the Potency was 20.6 µM (active). Regarding `COC(=O)C(C)Sc1nc2c(c(=O)n(C)c(=O)n2C)n1Cc1cccc(C)c1` (centres undefined), the “activity change, negative = inhibition” value was -11.1%. The same measure, in the same setting: under `O=C(Nc1cccc(C(=O)NC2CC2)c1)c1ccc(F)c(S(=O)(=O)N2CCOCC2)c1` stands -9.02%; under `Cc1cccc(NC(=O)c2cccc(C(F)(F)F)c2)c1`, 9.33%. `O=S(=O)(c1cccc(C(F)(F)F)c1)N1CCN(c2nc(-c3cccs3)nc3ccccc23)CC1`: the “activity change, negative = inhibition” value was -4.82%. On the same count and under the same terms, the value for `CN(C(=O)c1cccc(NC(=O)Cc2ccc(NC(=O)C3CCN(C(=O)C4CCCCC4)CC3)cc2)c1)C1CCC1` was 5.92%. On to `O=C(CN1C(=O)c2ccccc2S1(=O)=O)N1CCc2ccccc21`, for which the Potency is 4.11 µM (active).

Regarding `C=CC[n+]1c(-c2ccc(C)cc2)csc1NNC(=O)Nc1ccccc1`, the Potency was 18.4 µM (active). Regarding `O=C(CCCn1c(SCC(=O)c2ccccc2)nc2ccccc2c1=O)NCC1CCCO1` (centres undefined), the “activity change, negative = inhibition” value was -22%. Same read-out and setting: the value for `CCCCNc1nc2c(c(=O)[nH]c(=O)n2C)n1CCOc1ccccc1` was -19.7%; that for `Cc1sc2ncn(CC(=O)NCCCC(=O)N3CCN(c4ccccc4F)CC3)c(=O)c2c1C` was 3.37%. As to `COc1ccccc1C(=O)Nc1ccccc1C(=O)Nc1ccccc1`, the “activity change, negative = inhibition” value was -15.1%. Consider `CCS(=O)(=O)N1CCCC(C(=O)NCc2ccc(C)cc2)C1` (centres undefined), for which the “activity change, negative = inhibition” value is -11%. On the same count and under the same terms, under `CCS(=O)(=O)c1ccc2oc(SCC(=O)N3c4ccccc4CC3C)nc2c1` (centres undefined) stands -41.5%; under `CCN(CC)c1cc(NC2CCCCC2)c2c3c(onc13)-c1ccccc1C2=O`, -11.4%; under `Cc1ccccc1NC(=O)NNC(=O)OC(C)(C)C`, 4.49%. Same read-out and setting: under `COc1ccc(NC(=O)CSC2=Nc3ccccc3C3=NC(CC(=O)NCc4ccccc4OC)C(=O)N23)cc1Cl` (centres undefined) stands 7.31%; under `CCN(CC)C(=O)c1sc(NC(=O)c2ccco2)c(C#N)c1C`, 2.27%. The same measure, in the same setting: the value for `CCOCCOC(=O)C1=C(C)NC(=O)NC1c1ccc2c(c1)OCO2` (centres undefined) was -4.03%. As for `CCC1CCCCN1C(=S)NC(=O)c1ccco1` (centres undefined), the “activity change, negative = inhibition” value was 1.83%. Regarding `CC(=O)OC(C)C[N+](C)(C)C` (centres undefined), the Potency is 0.461 µM (active).

For the compound `O=C1Nc2ccc(Br)cc2/C1=N/N=C/C1=C(N2CCOCC2)C(=C\c2ccccc2)/CC1`, the Potency was 20.6 µM (active). As to `CC(=O)OC1CCC2C3CCC4=C(CC(F)C(=O)C4)C3CCC12C` (centres undefined), the “activity change, negative = inhibition” value was -23.5%. `Cc1ccc(-c2nn(C(C)(C)C)c3ncnc(N)c23)cc1`: the Potency was 18.4 µM (active). Turning to `Cc1cc(C(=O)OCC(=O)Nc2nccs2)c2ccccc2n1`, the “activity change, negative = inhibition” value was 19.8%. Turning to `Cc1nc(SCCOc2ccc(Cl)cc2)[nH]c(=O)c1Cc1ccccc1`, the “activity change, negative = inhibition” value was -1.25%. On to `Cc1nc2sc3c(c2c(=O)n1NC(=O)CCl)CCCC3`, for which the “activity change, negative = inhibition” value is -11.4%. Still for that read-out and setting: under `O=S(=O)(c1ccccc1)N1CCc2ccccc21` stands -4.14%; under `Cn1c(=O)[nH]c(=O)c2c1nc(NCCc1ccccc1)n2Cc1ccc(F)cc1`, -17.7%. For the compound `CCN(CCCNC(=O)CSc1cc(=O)n(C)c2cc(Cl)ccc12)c1cccc(C)c1`, the “activity change, negative = inhibition” value is 0.522%. Same read-out and setting: under `COc1cc(/C=N/NC(=O)c2ccccc2)ccc1OS(=O)(=O)c1ccccc1` stands 0.205%. On the same count and under the same terms, under `COc1ccc(-c2csc(N3CCN(Cc4ccc5c(c4)OCO5)CC3)n2)cc1` stands -26.4%.

The values are drawn from PubChem BioAssay AID504444 (National Center for Advancing Translational Sciences (NCATS), 2011).
